Bioassay records (PubChem)
Giardia killer – Giardia lamblia killing | activity change, % at 7.66 µM, hits read low | AID 540267 | actives 0.15% (n = 340,000) | Giardia lamblia trophozoite viability; in the data active = activity change below about -80%; inconclusive = between about -30% and that limit;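 note: parasites exposed to compound for two days anaerobically before the ATP read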
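Giardia lamblia trophozoites (100 cells/well) were incubated with compounds for 48 h at 37 deg C under anaerobic conditions. Viability was read as ATP content by one-step luminescence after 15-30 min at room temperature.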
Sfp inh – Sfp phosphopantetheinyl transferase inhibition; Biochemical Sfp PPTase activity, qHTS; Potency, µM, for the others: largest response in the series, negative = inhibition, actives largely listed as inhibitors; actives 3.5% (n = 310,000);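 note: the enzyme is Sfp with the accession as filed and its product quenches rhodamine fluorescence; potency is the fitted concentration of half-maximal effect; 0% = enzyme reaction without inhibitor and -100% = no enzyme wells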
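Fluorescence-quenching assay: 15 nM Sfp-PPTase preincubated 15 min at room temperature with compound, then 5 uM rhodamine-CoA and 12.5 uM BHQ-2-labelled YbbR peptide added. Fluorescence (ex 525/em 598 nm) read at start and after 30 min; difference gives rate.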
FBPA coupling cs – coupling enzyme interference in Giardia aldolase counter-screen. actives 0.67% (n = 290,000). activity change, negative = inhibition, % at 58.2 µM, hits read low. coupling enzyme system counterscreen, AmpLite Red fluorescence; in the data active = activity change below about -30%
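Fluorescence at 525 nm excitation and 598 nm emission measured inhibition of the coupled detection system without aldolase. Compounds (at 57.5 uM final) were preincubated 10 min at room temperature with coupling enzyme reagent before a 20 min substrate/AmpLite Red step.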
ELG1 repair inh – blocks ELG1-dependent DNA repair in HEK293T cells | HEK293T ELG1-luciferase reporter, luminescence, 16 h; DNA damage induced by 5-fluorouridine | Potency, µM (doses to about 46.1 µM), without a hit: at the top dose activity change, negative = inhibition, most hits filed as inhibitors | actives 2.3% (n = 330,000) | AID 504467; note: potency is the fitted concentration of half-maximal effect; nearly all actives have a fitted effect of over 55% in size
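Reporter activity after DNA damage by 5-fluorouridine is monitored. Compound-treated cells incubate 16 hr at 37 °C, then ONE-Glo is added for 30 min before luminescence reading.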
Numbers without * were called inactive; ? = inconclusive; nt = not tested or not shown. Compounds with a hit are over-represented: about 5.5% of the library has one in this group of screens. Unless noted, calls come from the whole dose curve; as a rule, active = well fitted curve in the direction sought with a large enough effect; inconclusive = small, poorly fitted or top-dose-only effect, or another doubt; inactive = no such curve, though single readings can be large; an effect the other way counts as inactive or inconclusive. Unless noted, % is set by controls: 0 for no effect and ±100 for the full control effect.

SMILES | Giardia killer | Sfp inh | FBPA coupling cs | ELG1 repair inh
CN(c1ccc(C(=O)Nc2cccnc2)cc1)S(=O)(=O)c1ccccc1 | -11.5 | 16.2% | -4.6 | -25.3%
Cc1ncc([N+](=O)[O-])n1CCOC(=O)c1ccccc1 | -99.8* | 7.6% | 4.0 | ?
CCC(C)/C=C/C1=CC2=C(Cl)C(=O)C3(C)OC(=O)C(C(=O)C(C)C(C)O)C3C2=CO1 (stereo not given) | 8.4 | 31.6µM* | 11.2 | 2.0%
CC(C)C1=CC(=Nc2ccc(S(N)(=O)=O)cc2)C=C(C(C)C)C1=O | 0.2 | 4.6% | -43.1* | ?
CCOC(=O)Cc1csc(NC(=O)Nc2cccc(Cl)c2)n1 | -0.5 | 8.2% | -0.5 | -18.8%
CCOC(=O)c1ccc2c(c1)C1C=CCC1C(C(=O)OCC)N2 (stereo not given) | 4.9 | 44.7µM* | -11.5 | ?
COc1ccc(OC)c(NC(=S)N2c3ccccc3CC2C)c1 (stereo not given) | 3.2 | -18.6% | nt | 18.3µM*
COc1ccccc1N1CCN(S(=O)(=O)CCNC(=O)C2CC2)CC1 | -20.4 | nt | nt | 13.0%
CC(C)NS(=O)(=O)c1ccc2[nH]c3nc(SCC(=O)Nc4ccc(F)c(F)c4)nnc3c2c1 | -17.9 | nt | nt | nt
Cn1c(=O)[nH]c2c(c1=O)CCO2 | -2.1 | nt | nt | nt
COc1ccc(C2C=C(c3ccc(C)cc3)Nc3ncnn32)cc1 (stereo not given) | -9.1 | ? | -3.1 | -13.8%
Cc1cc(OCC(=O)N2CCN(c3cccc(Cl)c3)CC2)c2c(C)c(C)c(=O)oc2c1 | 11.1 | 39.8µM* | -1.1 | -3.6%
CCCCNC(=O)C(c1ccc(OCC(=O)OC)c(C(=O)OC)c1)N(CCC1=CCCCC1)C(=O)CCCCCN1C(=O)NC(c2ccc(-c3ccccc3)cc2)C(C(=O)OCc2ccccc2)=C1C (stereo not given) | nt | 32.0% | -0.1 | nt
Cc1ccc(C2=NOC(=O)/C2=C\C=C\c2ccccc2)cc1 | 4.5 | 28.2µM* | 5.6 | ?
C=C(C)c1cc2c(ccc3ccc(=O)oc32)o1 | -1.8 | nt | nt | ?
COCCNc1ncnc2ccc(-c3ccoc3)cc12 | nt | 1.4% | -6.0 | nt
Cc1ccc(S(=O)(=O)N2CCCCC2)cc1NC(=O)COC(=O)Cc1cccc2ccccc12 | 16.1 | 6.4% | -3.7 | -16.0%
Cc1cc(C)n(S(=O)(=O)c2ccccc2[N+](=O)[O-])n1 | -86.9* | 11.5% | 0.3 | -7.4%
CCCc1cc2c(=O)c(-c3ccc4c(c3)OCCO4)c(C)oc2cc1OS(C)(=O)=O | -11.1 | 8.1% | 1.4 | 13µM*
CN=c1c([N+](=O)[O-])nn(-c2ccc3c(c2)OCCO3)n1O | ? | 9.2% | -11.9 | ?
CN(C(=O)COc1ccccc1C(=O)NCCOc1ccccc1)c1ccccc1 | -16.1 | -9.0% | 1.6 | 10.3µM*
CCC(C)(C)n1nnnc1C(c1ccccc1OC)N1CCN(C(=O)c2ccco2)CC1 (stereo not given) | 16.3 | 10.6% | 2.3 | 11.5%
Cc1nnc(NNS(=O)(=O)c2ccc(Cl)cc2)[nH]c1=O | -6.7 | 44.7µM* | 0.0 | 1.8%
Cc1ccc(/C=C/C(=O)Nc2ccc(Oc3ccccc3)cc2)o1 | 4.5 | 28.2µM* | -1.6 | ?
COc1cc(OC)cc(C(=O)NC(=S)Nc2nnn(C)n2)c1 | 1.0 | 35.5µM* | -7.3 | 15.3%
SMILES | Giardia killer | Sfp inh | FBPA coupling cs | ELG1 repair inh
Cc1n[nH]c(C)c1NC(=O)CSc1nnnn1-c1cccc(F)c1 | -3.0 | nt | nt | ?
COC(=O)c1c(NC(=O)c2ccccc2)sc2c1CC(C)(C)OC2 | 1.1 | 12.0% | -3.3 | ?
O=C(COC(=O)CCC(=O)c1ccc(F)cc1)Nc1cccc(S(=O)(=O)N2CCOCC2)c1 | -15.6 | 15.1% | -5.3 | 2.3%
Cc1cccc(N2CCN(CC(=O)Nc3ccc(S(=O)(=O)N4CCOCC4)cc3)CC2)c1C | -11.2 | 1.8% | nt | 14.6µM*
CCOc1ccc(N=C2NN=C(c3cc(C)n(CC4CCCO4)c3C)CS2)cc1 (stereo not given) | 0.3 | 56.2µM* | -0.9 | 0.9%
O=C(COc1cccc(Br)c1)Nc1ccc(Cl)c(S(=O)(=O)N2CCOCC2)c1 | -13.1 | nt | nt | 23.1µM*
CC1=C(C(=O)OCc2ccc3c(c2)OCO3)C(c2ccc(O)c([N+](=O)[O-])c2)NC(=O)N1 (stereo not given) | 1.4 | 6.6% | -0.3 | 9.2µM*
CC(=O)Nc1ccc(SCC(c2ccccc2)N2CCN(C)CCC2=O)cc1 (stereo not given) | -19.2 | -7.1% | 3.1 | nt
S=c1[nH]nc2nnc3ccccc3n12 | -9.7 | 56.2µM* | -0.2 | ?
Nn1cnnc1N/N=C\c1ccc(-c2ccccc2[N+](=O)[O-])o1 | -10.1 | 44.7µM* | -49.2* | 16.5%
CCOc1ccccc1-c1nnc2n1N=C(c1c(OC)cccc1OC)CS2 | nt | -19.1% | 4.2 | nt
Cc1cc(C(=O)N2CCCC(CO)(Cc3ccc(F)cc3)C2)c(C)o1 (stereo not given) | -12.1 | 5.6% | nt | -4.9%
O=c1[nH]c(-c2ccccc2)ncc1OCc1ccccc1 | 14.1 | nt | nt | nt
Cn1c([N+](=O)[O-])cnc1COC(N)=O | -90.1* | -7.3% | 3.8 | -16.0%
O=Cc1ccccc1C=O | nt | 11.2µM* | nt | nt
CC(NS(=O)(=O)c1ccc(OCC(=O)N2CCOCC2)cc1)c1ccccc1 (stereo not given) | 16.0 | 23.4% | -0.1 | 0.8%
CCCCc1c(C)nc2cc(-c3ccco3)[nH]n2c1=O | -20.5 | 5.3% | -1.2 | ?
COc1ccc(-c2cc(C(=O)Nc3c(C)n(C)n(-c4ccccc4)c3=O)c3ccccc3n2)cc1OC | 13.7 | 0.0% | 0.6 | 7.3µM*
COc1cccc(NC(=O)CSc2nnc(CNC(=O)c3ccco3)n2C)c1 | -6.5 | nt | nt | ?
Cc1ccc(O)c(Nc2c3ccccc3nc3ccccc23)c1 | -26.6 | -22.7% | -1.7 | 8.2µM*
COc1ccc(CN(C)C(=O)c2cc(-c3ccc(OC)c(OC)c3)nc3ccccc23)c(OC)c1 | 9.9 | 13.8% | nt | 2.3%
CCOc1ccc(C(=O)NC(C(=O)NCCc2ccc(OC(F)F)cc2)C(C)C)cc1 (stereo not given) | 21.7 | -12.5% | 2.4 | -8.5%
COc1ccc(/C=C2\SC(=S)N(CCCC(=O)Nc3ccccn3)C2=O)cc1OC | -23.0 | -10.2% | 2.0 | 16.4µM*
CC(=O)c1ccc(N(CC(=O)NCc2ccc3c(c2)OCO3)C(=O)c2csnn2)cc1 | 10.4 | 17.3% | 0.8 | 21.3%
COC(=O)C1=C(C)Nc2[nH]c(=S)[nH]c(=O)c2C1c1ccc(OC)cc1 (stereo not given) | -12.5 | 39.8µM* | 10.8 | 3.1%
SMILES | Giardia killer | Sfp inh | FBPA coupling cs | ELG1 repair inh
O=[N+]([O-])c1cc(S(=O)(=O)NCCN2CCOCC2)ccc1Cl | -5.2 | 0.7% | 0.3 | 1.5%
COc1cccc(C2NC(=S)NC3=C2CCc2ccccc23)c1 (stereo not given) | 5.9 | 50.1µM* | -43.3* | 7.9%
O=C(NNc1nc2cc3c(cc2s1)OCO3)c1ccccc1 | 6.2 | ? | 4.3 | ?
COc1ccccc1CNCC(=O)Nc1cc(S(=O)(=O)N2CCCCCC2)ccc1Cl | 12.4 | ? | -2.8 | 23.1µM*
COc1ccc(-c2c3c([nH]c(=S)c2C#N)CCC3)cc1 | 2.9 | 22.4µM* | -11.5 | 4.1%
CN(C)/N=C/c1ccc(/C=N/NC(N)=S)o1 | -10.6 | 44.7µM* | -4.3 | 10.8%
COc1ccc(NC(=S)NC(NC(=O)c2cccc(Cl)c2)C(Cl)(Cl)Cl)c([N+](=O)[O-])c1 (stereo not given) | 2.0 | 16.4% | -2.5 | 16.4µM*
COc1cc(Oc2nc(C(F)(F)F)nc3ccccc23)ccc1C=O | -16.7 | 15.9% | -0.6 | -22.1%
NNC(=O)c1cn2ccccc2n1 | 0.5 | 79.4µM* | -2.2 | 27.3%
COc1ccccc1N1C(=O)CSC1=NC(=O)c1ccccc1 | 8.4 | -13.0% | 0.3 | 28.8%
O=c1c(-c2ccc(Cl)cc2)nc2cnc(N3CCNCC3)nc2n1CCc1ccccc1 | nt | 44.7µM* | -2.1 | nt
